According to PubChem BioAssay (Tox21):
Several values for one entry are separate records, joined by “and”; a condition that tells them apart may be missing. Equal values may be shown once. A number with no mark means an inactive call. Inconclusive results are not listed. Activity calls are given as the source filed them. Unless noted, the call rests on the fitted dose curve; in most records, active means well fitted curve in the direction sought with a large enough effect in the repeat runs; inconclusive means weak or mixed curves; inactive means no such curve, though single readings can be large; an effect the other way counts as inactive or inconclusive.

Columns and labels:
[1] = qHTS assay to identify small molecule agonists of H2AX - cell viability counter screen (AID 1224847; calls by dose curve; further: nearly all actives have a fitted effect of over 30% in size; further: potency means the concentration at half of the fitted maximal effect)
How it was run: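 CHO-K1 wt, 1000 cells/well, o/n 37C; cpds 15 conc, 3 h 37C, 0.76% DMSO; CellTiter-Glo, 30 min RT, luminescence.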

[2] = qHTS assay to identify small molecule antagonists of the estrogen related receptor (ERR) signaling pathway from Tox21 library (AID 1224848); further: nearly all actives have a fitted effect of over 50% in size; further: potency means the concentration at half of the fitted maximal effect
How it was run: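 Luciferase luminescence (ONE-Glo, 30 min room temperature) was the read-out. Cells of the NTP-supplied ERR line, 2,000 per well, were given 6 h at 37 C before compound addition in DMSO and 18 h exposure at 37 C.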

[3] = qHTS assay to identify small molecule agonists of the estrogen related receptor (ERR) signaling pathway from Tox21 library (AID 1224849; calls by dose curve; further: nearly all actives have a fitted effect of over 15% in size); settings: ERR reporter cell line, ONE-Glo luciferase, 18 h; at 92.4 µM (top of the series) unless noted
How it was run: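 Luminescent agonist read-out (One-Glo, 30-minute room-temperature incubation) following 18-hour compound treatment at 37 C of the ERR cell line, which had been plated 6 hours before dosing.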

[4] = qHTS RealTime-Glo MT Cell Viability Assay in HepG2 cells - 24 hour (AID 1224867); further: nearly all actives have a fitted effect of over 50% in size; further: potency means the concentration at half of the fitted maximal effect
How it was run: (§1)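 Cells + NanoLuc/prosubstrate dispensed (600 cells/well) → 5 h at 37 C/5% CO2 → compounds in DMSO transferred → 40 h incubation at 37 C, luminescence read at 0, 8, 16, 24, 32, 40 h.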

[5] = A CellTox Green Cytotoxicity Assay to monitor cytotoxicity in HEK293 cells - 0 hour (AID 1224869); further: nearly all actives have a fitted effect of over 50% in size; further: potency means the concentration at half of the fitted maximal effect
How it was run: (§2)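 Fluorescence from a DNA-binding dye excluded by viable cells was measured repeatedly in the same HEK293 wells (600 cells/well) during continuous compound exposure at 37 C. Each assay gives one read point: 0, 8, 16, 24, 32 or 40 h.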

[6] = qHTS RealTime-Glo MT Cell Viability Assay in HepG2 cells - 40 hour (AID 1224870); further: nearly all actives have a fitted effect of over 50% in size; further: potency means the concentration at half of the fitted maximal effect
How it was run: (§3)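 Real-time viability: cells seeded at 600 per well together with NanoLuc and cell-permeant prosubstrate, compounds added after 5 h incubation. Luminescence tracked at 0, 8, 16, 24, 32 and 40 h of exposure.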

[7] = A CellTox Green Cytotoxicity Assay to monitor cytotoxicity in HEK293 cells - 24 hour (AID 1224875); further: nearly all actives have a fitted effect of over 45% in size; further: potency means the concentration at half of the fitted maximal effect
How it was run: as §2

[8] = A CellTox Green Cytotoxicity Assay to monitor cytotoxicity in HepG2 cells - 16 hour (AID 1224876); further: nearly all actives have a fitted effect of over 45% in size; further: potency means the concentration at half of the fitted maximal effect
How it was run: (§4)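 Real-time cytotoxicity: fluorescence of a cell-impermeant cyanine dye binding DNA of dead HepG2 cells, measured repeatedly (0–40 h) during compound exposure at 37 C. Cells seeded 600/well with reagent, dosed after 5 h.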

[9] = qHTS RealTime-Glo MT Cell Viability Assay in HepG2 cells - 32 hour (AID 1224877); further: nearly all actives have a fitted effect of over 55% in size; further: potency means the concentration at half of the fitted maximal effect
How it was run: as §1

[10] = A CellTox Green Cytotoxicity Assay to monitor cytotoxicity in HepG2 cells - 40 hour (AID 1224879); further: nearly all actives have a fitted effect of over 40% in size; further: potency means the concentration at half of the fitted maximal effect
How it was run: as §4

[11] = qHTS RealTime-Glo MT Cell Viability Assay in HEK293 cells - 0 hour (AID 1224880); further: top concentration of the series differs between compounds; nearly all actives have a fitted effect of over 45% in size
How it was run: (§5)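 Luminescence, which tracks viable cell number through reduction of the prosubstrate to a NanoLuc substrate, was read over continuous 37 C culture. Cells (600/well) were premixed with reagent and rested 5 h before 23 nL of compound in DMSO was pinned.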

[12] = A CellTox Green Cytotoxicity Assay to monitor cytotoxicity in HEK293 cells - 32 hour (AID 1224881); further: nearly all actives have a fitted effect of over 40% in size; further: potency means the concentration at half of the fitted maximal effect
How it was run: as §2

[13] = A CellTox Green Cytotoxicity Assay to monitor cytotoxicity in HepG2 cells - 0 hour (AID 1224882); further: nearly all actives have a fitted effect of over 35% in size
How it was run: as §4

[14] = qHTS RealTime-Glo MT Cell Viability Assay in HEK293 cells - 32 hour (AID 1224868); further: nearly all actives have a fitted effect of over 50% in size; further: potency means the concentration at half of the fitted maximal effect
How it was run: (§6)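 Tox21 10K qHTS, HEK293, 600 cells/well, RealTime-Glo reagent co-dispensed with cells; 5 h preincubation, compound by pintool, 37 C, luminescence at 0–40 h.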

[15] = qHTS RealTime-Glo MT Cell Viability Assay in HEK293 cells - 16 hour (AID 1224872); further: nearly all actives have a fitted effect of over 50% in size; further: potency means the concentration at half of the fitted maximal effect
How it was run: as §6

[16] = qHTS RealTime-Glo MT Cell Viability Assay in HepG2 cells - 8 hour (AID 1224873); further: nearly all actives have a fitted effect of over 55% in size; further: potency means the concentration at half of the fitted maximal effect
How it was run: as §3

[17] = qHTS RealTime-Glo MT Cell Viability Assay in HEK293 cells - 40 hour (AID 1224874); settings: RealTime-Glo luminescence; max response: hits give low values; further: nearly all actives have a fitted effect of over 50% in size; further: potency means the concentration at half of the fitted maximal effect
How it was run: as §5

[18] = A CellTox Green Cytotoxicity Assay to monitor cytotoxicity in HepG2 cells - 24 hour (AID 1224878); further: nearly all actives have a fitted effect of over 45% in size; further: potency means the concentration at half of the fitted maximal effect
How it was run: as §4

[19] = A CellTox Green Cytotoxicity Assay to monitor cytotoxicity in HEK293 cells - 40 hour (AID 1224871); further: nearly all actives have a fitted effect of over 45% in size; further: potency means the concentration at half of the fitted maximal effect
How it was run: as §2
On the % scale 0 is the no-effect control and ±100 the full control effect.

SMILES | Potency [1] | Potency [2] | activity change, positive = activation [3] | Potency [4] | Potency [5] | Potency [6] | Potency [7] | Potency [8] | Potency [9] | Potency [10] | Potency [11] | Potency [12] | Potency [13] | Potency [14] | Potency [15] | Potency [16] | Potency [17] | Potency [18] | Potency [19] | max response [17]
c1ccc(Nc2ccc3ccccc3c2)cc1 | 100 µM (active) and 80 µM (active) | inactive | 53.3% (active) and 56% (active) | inactive | inactive | inactive | inactive | inactive | inactive | 48.7 µM (active) | inactive | inactive | inactive | – | – | – | – | – | – | –
CC(C)CC(C)Nc1ccc(Nc2ccccc2)cc1 (stereo not given) | 78.7 µM (active) | 47.7 µM (active) | -75.8% | – | – | – | – | inactive | – | – | – | 48.2 µM (active) | inactive | 21.5 µM (active) | 19.2 µM (active) | 42.9 µM (active) | 21.5 µM (active) | inactive | – | –
O=C(O)C1C2CCC(O2)C1C(=O)O (stereo not given) | inactive | inactive | 4.71% | inactive | – | inactive | – | inactive | inactive | – | inactive | inactive | inactive | – | inactive | – | – | inactive | inactive | –
O=S(=O)(c1ccc(Cl)cc1)c1ccc(Cl)cc1 | 57.3 µM (active) | 13.9 µM (active) | -35.9% | inactive | inactive | – | – | inactive | inactive | inactive | inactive | – | inactive | – | – | – | – | inactive | – | –
Oc1ccc(C2(c3ccc(O)cc3)c3ccccc3-c3ccccc32)cc1 | 89.8 µM (active) | – | -78.7% | 54.9 µM (active) | inactive | – | – | – | – | 61.6 µM (active) | inactive | inactive | inactive | 43.6 µM (active) | 49 µM (active) | – | – | 61.6 µM (active) | inactive | –
CCC(C)(C)C(=O)OC1=C(c2ccc(Cl)cc2Cl)C(=O)OC12CCCCC2 | inactive | inactive | – | inactive | inactive | inactive | inactive | inactive | inactive | inactive | – | inactive | inactive | inactive | inactive | inactive | – | inactive | inactive | -14%
CC(Cc1ccc(C(C)(C)C)cc1)CN1C[C@@H](C)O[C@@H](C)C1 (stereo not given in full) | 63.5 µM (active) | – | -8.81% | inactive | inactive | inactive | 49 µM (active) | – | – | – | inactive | 49 µM (active) | inactive | inactive | – | inactive | – | – | 49 µM (active) | –
N#CCCC(Br)(C#N)CBr (stereo not given) | 127 µM (active) | – | -45.2% | 38.9 µM (active) | inactive | 38.9 µM (active) | 54.9 µM (active) | 43.6 µM (active) | 34.7 µM (active) | 24.5 µM (active) | inactive | 54.9 µM (active) | inactive | 21.9 µM (active) | 38.9 µM (active) | 49 µM (active) | 21.9 µM (active) | 38.9 µM (active) | 49 µM (active) | –
N#Cc1c(-c2ccc(Cl)cc2)[nH]c(C(F)(F)F)c1Br | 2.84 µM (active) | 0.344 µM (active) | -60.7% | – | – | inactive | inactive | inactive | – | – | inactive | 49 µM (active) | inactive | 1.55 µM (active) | 6.92 µM (active) | – | 1.23 µM (active) | – | 49 µM (active) | –
C[C@H]1CC[C@@H]2[C@@H](C)[C@H]3[C@H](C[C@H]4[C@@H]5CC=C6CC(O[C@@H]7O[C@H](CO)[C@H](O)[C@H](O[C@@H]8O[C@H](CO)[C@@H](O)[C@H](O)[C@H]8O)[C@H]7O[C@H]7O[C@@H](C)[C@H](O)[C@@H](O)[C@H]7O)CC[C@]6(C)[C@H]5CC[C@]34C)N2C1 (stereo not given in full) | 32.9 µM (active) | – | -50.4% | – | inactive | 56.7 µM (active) | 4.51 µM (active) | 22.6 µM (active) | 50.6 µM (active) | 22.6 µM (active) | – | 5.06 µM (active) | inactive | 14.3 µM (active) | 12.7 µM (active) | – | 14.3 µM (active) | 11.3 µM (active) | 7.14 µM (active) | –
ClC1=C(Cl)[C@]2(Cl)[C@@H]3[C@@H]4C[C@@H]([C@H]5O[C@@H]45)[C@@H]3[C@@]1(Cl)C2(Cl)Cl | 50.5 µM (active) | 43.3 µM (active) | -52.1% | 43.6 µM (active) | 43.6 µM (active) | – | 49 µM (active) | 54.9 µM (active) | 49 µM (active) | 49 µM (active) | inactive | 43.6 µM (active) | – | 21.9 µM (active) | 21.9 µM (active) | 43.6 µM (active) | 44.9 µM (active) | 49 µM (active) | – | –
Clc1ccc(CO/N=C(\Cn2ccnc2)c2ccc(Cl)cc2Cl)c(Cl)c1 | 49.2 µM (active) | 18.8 µM (active) | -54.4% [at 42.5 µM] | 23.9 µM (active) | inactive | – | inactive | – | – | 26.8 µM (active) | inactive | inactive | inactive | 21.3 µM (active) | 21.3 µM (active) | – | 21.3 µM (active) | – | inactive | –
